Test results taken from PubChem BioAssay AID1628 (Sanford-Burnham Center for Chemical Genomics, 2009).
The campaign covered roughly 190,000 compounds. About 930 (0.49%) were called active. This is one part of the list. Measured potencies and affinities stand elsewhere. A number with no mark means an inactive call.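 How the source made its calls: active means z-score of insulin promoter reporter brightness in nuclei below -3 at 5 µM, with at least 500 cells counted; inconclusive means wells with under 500 cells, flagged as toxic or sparse; inactive means the rest.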

Test: decrease of insulin promoter-GFP reporter – imaging, high-content screening, mouse beta cells (AID 1628)
Conditions: MIN6 insulin promoter GFP reporter, at 5 µM, stronger effect = lower value

SMILES | z-score
Cc1cc(=O)oc2cc(OCC(=O)OCC(=O)NC3CC3)ccc12 | 3.8
CC(C)(C)NS(=O)(=O)c1ccc(CCC(=O)NCc2ccc3c(c2)OCO3)cc1 | 0.89
CCN(c1ccccc1)S(=O)(=O)c1ccc(C(=O)Nc2nnc(C3CC3)o2)cc1 | -3.06 (active)
CC1(C)OC(=O)N(CC(=O)Nc2cccc(C(F)(F)F)c2)C1(C)O (stereo unspecified) | 0.44
COc1ccc(Cl)cc1NC(=O)CN1CCC(n2nnc3cc(C)ccc32)CC1 | -4.05 (active)
O=C(Nc1ccccc1)Nc1ccc(-n2ccc(C(F)(F)F)n2)cc1 | -3.4 (active)
Cc1nn(C)c(C)c1S(=O)(=O)N(CC(=O)Nc1nccs1)c1ccc(C(C)C)cc1 | 3.98
NC(=O)c1ccc(NC(=O)COC(=O)c2c3c(nc4ccccc24)/C(=C\c2cccs2)CCC3)cc1 | -3.07 (active)
CCCNC(=O)Cn1c(-c2ccc(F)cc2)cc(C(=O)OCC)c1C | 0.89
C=CCNC(=O)C1CC2Cn3c(nc4cc5ccccc5cc43)C2N1C (stereo unspecified) | 4.44
CCn1c(=NC(=O)c2ccc(S(=O)(=O)N(C)C)cc2)sc2cccc(OC)c21 | -5.14 (active)
CCOc1ccc(N2C(N)=NC(N)=NC2(C)C)cc1 | -4.31 (active)
COc1cc([C@@H]2[C@H]3CN(C)CC=C3C(C#N)=C(N)C2(C#N)C#N)cc2c1OCO2 | 5.23
Cc1cccc(-n2nnc(C(=O)NCc3ccccc3Cl)c2N)c1 | 1.52
Nc1c(C(=O)N/N=C/c2cccnc2)oc2nc(-c3ccccc3)cc(-c3ccco3)c12 | 4.08
CC(=O)Cc1cc(O)c2ccccc2c1OC(=O)c1ccc(Br)cc1 | 8.75
CC1CCCN(c2nc3c(c(=O)n(C)c(=O)n3C)n2CCSc2nc3ccccc3s2)C1 (stereo unspecified) | 3.19
O=c1c2ccccc2c(C=Nc2ccccc2O)c(O)n1-c1nccs1 | 4.35
Cc1ccc(Cn2nnc3c(=O)n(CC(=O)NCc4ccco4)cnc32)cc1 | 1.28
N/C(=N\OC(=O)C1CCCCC1)c1cccc([N+](=O)[O-])c1 | 3.01
COC(=O)c1ccnc(SCC(=O)c2ccccc2)c1 | -3.59 (active)
COc1ccc(CCn2c(C3CCCCC3)nc3c(c(=O)c4ccccc4n3C)c2=O)cc1 | -3.39 (active)
CCCOc1ccc2ccccc2c1/C=N/n1c(C)nnc1-n1nc(C)cc1C | -4.98 (active)
COc1ccc2cc3cc(C(=O)NCc4ccccn4)oc3nc2c1 | 3.32

SMILES | z-score
COc1ccc(NC(=O)CSc2nnc(-c3cccs3)n2C)cc1OC | 3.55
CCN(CC)c1ccc2cc(-c3nnc(-c4ccccc4)o3)c(=O)oc2c1 | 15.1
COc1cccc(/C=N/NC(=O)c2c(C)nc3ccc(Br)cn23)c1O | -4.47 (active)
CCOC(=O)N1CCN(C(=O)CSc2ccc3nnc(CCNC(=O)c4ccc(OC)cc4)n3n2)CC1 | 3.73
O=C1C=C(Nc2ccccc2)C(=O)c2ccccc21 | -0.04
CC(=O)c1c(C)[nH]c(-c2ccccc2)nc1=S | 5.61
CCc1cc(C(=O)Cc2cnn(-c3ccccc3)c2)c(O)cc1O | 0.58
COc1ccc(C2C(C#N)=C(N)N(c3ncn[nH]3)C3=C2C(=O)CCC3)cc1 (stereo unspecified) | 1.75
Cc1ccc(OCCN2CCN(C(=O)CCC(=O)Nc3nnc(C)s3)CC2)cc1 | 0.99
O=C(NCCc1csc(-c2ccccc2)n1)c1ccccc1F | 4.15
CC1CCC(C(C)C)C(OC(=O)C[n+]2cc(-c3ccc(Cl)cc3)n3c2CCCCC3)C1 (stereo unspecified) | -4.3 (active)
CCn1c(C)[n+](CC)c2ccc(S(=O)(=O)N(C)C)cc21 | -3.4 (active)
N=c1c2c(n(Cc3ccc([N+](=O)[O-])cc3)c3c1CCC3)CCCC2 | -3.48 (active)
CCCCN1C(=O)/C(=C/C=C2/CC(C)(C)CN2C)SC1=S | 16.2
COc1ccc(C(=O)Nc2ccc(S(=O)(=O)Nc3nccnc3OC)cc2)cc1OC | -3.5 (active)
C=CCSc1nnc(C)c(/C=C/Nc2ccc(Cl)cc2)n1 | 5.19
CC(=O)Nc1ccc(N2C(=O)C3C4CC(=O)C(c5ccccc54)C3C2=O)cc1 (stereo unspecified) | -5.05 (active)
C=CCC(c1ccccc1)N(C(C)=O)c1ccco1 (stereo unspecified) | 3.62
Cc1cc(C)cc(-n2c(=O)c3sccc3n(CC(=O)NCc3ccco3)c2=O)c1 | 4.64
CCN1CCN(C(=O)C2(NC(=O)Nc3cccc(F)c3)CCCCC2)CC1 | -4.67 (active)
Cc1nc2c(oc3ccccc32)c(=O)o1 | 4.23
CC(/C=C/c1ccco1)=N\NC(=O)C(O)c1ccccc1 (stereo unspecified) | -4.52 (active)
CC(C)N1CC=C2C(C#N)=C(N)C(C#N)(C#N)C(c3ccccc3)C2C1 (stereo unspecified) | 5.63
CC1(C)Cc2c(ccc3ccccc23)C(c2cc3ccccc3oc2=O)=N1 | 4.19

SMILES | z-score
COc1ccc(OCCn2cc(/C(N)=N/O)c3ccccc32)cc1 | 3.09
CN(C)C(=O)C12CCC(C)(c3nc4ccccc4nc31)C2(C)C (stereo unspecified) | 3.42
COc1ccc(-c2cc(C(=O)Nc3cc(S(=O)(=O)N4CCOCC4)ccc3N3CCOCC3)c3ccccc3n2)cc1 | -3.45 (active)
Cc1ccc(N2C(=O)C3C(C(=O)c4ccccc4)=NN(c4ccccc4)C3C2=O)cc1 (stereo unspecified) | 3.17
CCOC(=O)CC1C(=O)NCCN1c1nc2c(C)cccn2c(=O)c1/C=C1\SC(=S)N(C(C)CC)C1=O (stereo unspecified) | 9.72
Cc1ccc(NC(=O)N(Cc2ccc3c(c2)OCO3)Cc2cc3cc4c(cc3[nH]c2=O)OCCO4)cc1 | -5.39 (active)
CC(C)CCn1nc(C(=O)Nc2nc3c(s2)CCCC3)c2ccccc2c1=O | -3.57 (active)
Cc1ccc(C(=O)NCCCn2ccnc2)cc1[N+](=O)[O-] | 5.54
O=C(CN1CCCCCCC1)N/N=C/c1ccc(F)cc1F | -7.88 (active)
CCOC(=O)c1nn(-c2ccc(Cl)cc2Cl)c(=N)c(C#N)c1C | 10.8
Cc1ccc(-n2c(O)c(/C=N/NC(=O)C3COc4ccccc4O3)c3ccccc3c2=O)cc1 (stereo unspecified) | 3.14
CN1CCNC(=O)C1CC(=O)NCCC1=CCCCC1 (stereo unspecified) | 3.77
Cc1ccnc(N2C(=O)c3cccc4c([N+](=O)[O-])ccc(c34)C2=O)c1 | 3.14
Cc1csc(NC(=O)c2sc3nc(-c4cccs4)ccc3c2N)n1 | 4.58
CCN(CC)c1ccc2cc(-c3nnc(-c4ccncc4)o3)c(=O)oc2c1 | 4.43
COc1cc2c(cc1OC)-c1nncn1C(C)(C)C2 | 3.76
Cc1ccn2c(=O)cc(C)nc2c1 | 2.27
Cc1sc2nc(C3CC3)nc(NCCNS(=O)(=O)c3ccccc3)c2c1C | -0.22
CCCN1C(=O)/C(=C/c2c(N3CCNC(=O)C3CC(=O)OC)nc3c(C)cccn3c2=O)SC1=S (stereo unspecified) | 6.46
CCC(=O)OCC(=O)c1c(N)n(Cc2ccccc2)c(=O)n(C)c1=O | 3.29
C=CCN1C(=O)/C(=C/c2ccc(N(C)C)cc2)S/C1=N\c1nnc(CC)s1 | 14.1
CCOc1ccc(C2C(C#N)=C(N)SC(N)=C2C#N)c(OCC)c1 | -3.06 (active)
COc1ccccc1Nc1nc(Cl)c(C=O)s1 | 3.19
O=C(Nc1ccc(Cl)cc1)/C(=C/c1ccc([N+](=O)[O-])cc1)c1nc2ccccc2s1 | -4.86 (active)

SMILES | z-score
CCOc1ccccc1OCCCCCc1c(C)n[nH]c1C | -3.04 (active)
CCn1ncc(Br)c1C(=O)Nc1sc2c(c1C(N)=O)CCC2 | 3.46
COc1ccc(CCNC(=O)c2cnc3scc(C)n3c2=O)cc1OC | 0.78
COc1ccc(-n2c(Cc3cccn3C)nnc2SCC(=O)Nc2cccc(C)c2C)cc1 | 3.05
CCOc1cccc(NC(=O)Cc2cccs2)c1 | -3.39 (active)
N#C/C(=C/c1ccc(N2CCCCC2)o1)C(=O)NCCc1c[nH]c2ccccc12 | 17.5
CCN(CC)c1ccc2cc(C(=O)Nc3ccccn3)c(=O)oc2c1 | 6.12
COc1cccc(-n2nnc3c(=O)n(CC(=O)OCc4ccccc4)cnc32)c1 | 1.01
Cc1noc(C)c1COc1cccc(C(=O)OC(C)C(=O)Nc2c(C)n(C)n(-c3ccccc3)c2=O)c1 (stereo unspecified) | 1.6
O=S1(=O)N=C(N(CCO)/N=C/c2ccncc2)c2ccccc21 | 2.42
CCn1cc(C(=O)O)c(=O)c2cc(F)c(N3CCN(C)CC3)cc21 | -0.61
CN(C)c1ccc(/C=C2\SC(=O)N(CCc3nnc(N)s3)C2=O)cc1 | 3.27
CCOC(=O)c1c(NC(=O)c2ccccc2)sc2c1CCc1ccccc1-2 | -5.18 (active)
O=C(C1=C[C@H](C2CC2)C[C@H](OCCCCO)O1)N1CCN(Cc2ccccc2)CC1 | 3.72
COc1cc(OC)cc(C(=O)Nc2cccc(C(C)=O)c2)c1 | 3.53
COc1ccc(CC(=O)NNC(=S)Nc2ccccc2)cc1Cl | 2.56
CC1CCCc2sc3nc(NCc4ccco4)n4ncnc4c3c21 (stereo unspecified) | -3.54 (active)
O=C(NCCN1CCN(Cc2ccc([N+](=O)[O-])cc2)CC1)C(=O)Nc1ccccc1 | -3.53 (active)
CCCn1nc2cc(C(=O)NCc3ccccc3)ccc2c1OCC | 4.73
CC(OC(=O)c1ccc2ncsc2c1)C(=O)Nc1ncc(Cl)cc1Cl (stereo unspecified) | -5.12 (active)
CNC(=S)NNC(=O)c1oc2nc(-c3ccccc3)cc(-c3ccco3)c2c1N | 3.41
COC(=O)CSc1nc2ccccn2c(=O)c1C=O | 4.58
Cc1cc(N2CCCC2)ccc1/C=C1/C(=O)N(C)C(=S)N1C | 3.32
CC(NC(=O)/C(C#N)=C1\N=C(NC(=O)c2cccs2)c2ccccc21)c1ccccc1 (stereo unspecified) | 3.96
